# An excerpt weighted towards active compounds, which were near 1.3% of everything screened.
# Rin1 Abl inh: inhibitors of Rin1-Abl protein binding, primary screen, biochemical, TR-FRET; Tyrosine-protein kinase ABL1 (Homo sapiens) + Ras and Rab interactor 1 (Homo sapiens), …; inhibition, % at 7.35 µM; 360,000 compounds, 0.4% hits; in the data active = inhibition above about 5%, passing the limit was not always enough
# PKA-R2B act: activators of PKA-R2B holoenzyme, primary screen, biochemical, fluorescence polarization, Cy5-IP20, human | AID 504700, 2011 | activation, % at 11.4 µM | 340,000 compounds, 0.079% hits | cAMP-dependent protein kinase catalytic subunit beta (Homo sapiens) + cAMP-dependent … | PKA-R2B holoenzyme dissociation; R2B truncated from residue 108, S112A mutant; 0% DMSO only, 100% 113 µM cGMP;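 active = activation above a cutoff set at the mean over all compounds plus 3 SD, cut at about 18% in these data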;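 note: higher means more holoenzyme dissociation and a rise in polarization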
# E coli Lon inh: inhibitors of E. coli Lon protease, primary screen, biochemical, fluorescence polarization | purified E. coli Lon protease | inhibition, % at 7.94 µM | 360,000 compounds, 0.42% hits | P0A9M0; in the data active = inhibition above about 13%, passing the limit was not always enough;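 note: 0% = enzyme with probe and DMSO and 100% = no enzyme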
# IDE cell activ: human IDE activators in live cells, primary screen, fluorescence polarization, HEK cells, FAbeta-B substrate; Insulin-degrading enzyme (Homo sapiens), P14735; FAbeta-B cleavage; 0% vehicle, 100% cell-free pure enzyme wells; activation, % at 5.96 µM; 340,000 compounds, 0.073% hits;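 active = activation above the mean of all tested compounds plus 3 SD, set per screening campaign, cut at about 17% in these data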
# PKA-R1A activ: activators of PKA-R1A holoenzyme, primary screen, biochemical, fluorescence polarization, Cy5-IP20, bovine R1A, mouse PKAc. cAMP-dependent protein kinase type I-alpha regulatory subunit (Bos taurus) + …. PKA-R1A dissociation; scaled: DMSO 0%, 113 µM cGMP 100%. activation, % at 11.4 µM. 340,000 compounds, 0.083% hits. AID 504707, 2011;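 active = percent activation above the mean of all tested compounds plus 3 SD, cut at about 19% in these data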;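 note: higher means more PKAc released from R1A so a rise in polarization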
# IDE cell inh: human IDE inhibitors in live cells, primary screen, fluorescence polarization, HEK cells, FAbetaB substrate; Insulin-degrading enzyme (Homo sapiens), P14735; FAbetaB cleavage; inhibition, % at 5.59 µM; 320,000 compounds, 0.41% hits; AID 434962, 2010;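 active = percent inhibition above the average of all tested compounds plus 3 SD, set per screening campaign, cut at about 16% in these data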;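 note: IDE supplied by intact live HEK cells; FP after avidin binding of uncleaved biotin substrate so inhibition keeps polarization high; 0% = DMSO wells and 100% = 60 µM reference IDE inhibitor Ii1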
# eLon confirm: E. coli Lon protease inhibitor retest, confirmation, biochemical, fluorescence polarization | shares compounds with E coli Lon inh | purified E. coli Lon | inhibition, % at 7.94 µM | 1,400 compounds, 31% hits; in the data active = inhibition above about 16%;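 note: 0% = enzyme with probe and DMSO and 100% = no enzyme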
# Numbers without * were called inactive; x = not tested or not shown; + = active, no number; ! = not active in a repeat.
SMILES,Rin1 Abl inh,PKA-R2B act,E coli Lon inh,IDE cell activ,PKA-R1A activ,IDE cell inh,eLon confirm
O=c1cnn([C@@H]2O[C@H](CO)[C@@H](O)[C@H]2O)c(=O)[nH]1,1,-7,-1,0,-9,-1,x
COC(=O)Cn1c(O)c(N=NC(=O)CNC(=O)c2ccc3c(c2)OCCO3)c2ccccc21,-2,-3,21*,-2,3,4,-5
O=C1[C@H]2[C@@H](c3ccccc3)N[C@]3(CCCN(Cc4ccco4)C3=O)[C@H]2C(=O)N1Cc1ccccc1,1,-12,96*,x,4,x,-4
O=C(NCc1ccc2c(c1)OCO2)c1cc(Cl)ccc1Cl,-3,-4,9,2,5,4,x
COc1cccc(NC(=S)N2CCN(c3ccccn3)CC2)c1,0,-4,+,-5,-2,-6,-3
Cc1ccc(Cn2nc(C)cc2C(=O)Nc2ccccc2Cl)cc1,3,-8,0,0,-1,1,x
CCCCC(CCC(=O)O)(C(=O)OCC)c1csc(Nc2ccccc2)n1 (stereo unspecified),2,-8,-3,7,-6,1,x
Cc1ccc(OCC(=O)N2CCN(S(C)(=O)=O)CC2)cc1,2,-6,50*,3,-7,-9,-7
O=c1c2sccc2n(Cc2cccc(F)c2)c(=O)n1-c1ccc(F)cc1,-1,3,-16,3,-5,-6,x
COc1ccc(N2CCN(CC(=O)N3c4ccccc4CC3C)CC2)cc1 (stereo unspecified),1,5,18*,2,-10,3,-4
CC(C)C(=O)NNS(=O)(=O)c1ccccc1[N+](=O)[O-],2,-2,15*,8,-6,4,3
COc1ccc(C2Nc3ccccc3NC3=C2C(=O)CC(C)(C)C3)cc1O (stereo unspecified),0,-1,19*,2,-2,-3,9
O=c1oc2cc(O)ccc2cc1S(=O)(=O)c1ccccc1,3,-2,19*,0,-7,6,43*
Cn1c(=O)c2[nH]c(-c3ccccc3)c(O)c2n(C)c1=O,-4,-3,+,15,-11,-6,+
O=C(NC1CCCCCC1)c1c(O)nc2sccn2c1=O,1,-6,-12,1,3,-1,x
C=CCOc1c(Br)cc(CNn2c(C)n[nH]c2=S)cc1OC,-1,0,-2,-5,-4,6,x
Cc1ccc(NC(=O)C(C)Sc2nnc(-c3cccnc3)o2)cc1 (stereo unspecified),-3,-4,-6,4,-7,-4,x
CS(=O)(=O)N(CC(=O)N1CCN(c2ccc(F)cc2)CC1)c1ccc(F)c(Cl)c1,1,-7,-6,2,4,3,x
O=C(c1cnc2ccc3ccccc3c2c1)c1cc(F)ccc1O,-1,-3,4,-1,-3,-2,x
CC1C(=O)C(C)C(c2ccco2)NC1c1ccco1 (stereo unspecified),0,1,24*,1,-1,-2,-5
CCC1(C)Cc2c(sc3nc(SC)n(Cc4ccccc4)c(=O)c23)CO1 (stereo unspecified),-4,-5,-4,5,-4,1,x
Cc1cccc(C(=O)OCC(=O)N2CCCCCC2)c1C,0,-8,-16,-2,-12,5,x
Cc1nc(N/N=C/c2cccc(F)c2)cc(N2CCOCC2)n1,0,-9,-12,-1,-6,2,x
Cc1ccc(NC(=O)N(Cc2ccc3c(c2)OCO3)Cc2cc3cc4c(cc3[nH]c2=O)OCCO4)cc1,1,5,15*,0,10,-1,5
CC(/C=C/c1ccccc1)=N\NC(=S)NC(C)C,-5,3,13,5,-18,-6,x
SMILES,Rin1 Abl inh,PKA-R2B act,E coli Lon inh,IDE cell activ,PKA-R1A activ,IDE cell inh,eLon confirm
CCCC1C2CN(C(C)C)CC=C2C(C#N)=C(N)C1(C#N)C#N (stereo unspecified),1,0,59*,3,3,-8,18*
O=c1[nH]c(C2CCN(S(=O)(=O)c3cccc(Cl)c3)CC2)nc2c1nnn2Cc1ccccc1,0,-1,3,1,-16,x,x
O=C(Nc1cccc(S(=O)(=O)N2CCCCCC2)c1)C1CC(=O)N(c2ccc3c(c2)OCCO3)C1 (stereo unspecified),2,-4,22*,-3,-1,4,-14
O=C(Nc1ccc(Cl)cc1)Nc1ccc(-c2cnco2)cc1,-2,-5,-8,3,-7,4,x
CCOP(=O)(c1ccc(N(C)C)cc1)C(O)c1ccncc1 (stereo unspecified),-2,-2,-11,0,-8,5,x
COc1cccc(C2C3CN(C)CC=C3C(C#N)=C(N)C2(C#N)C#N)c1OC (stereo unspecified),-5,-13,53*,0,-9,1,16*
O=C1NC2=C(C(=O)CCC2)C(c2ccccc2[N+](=O)[O-])N1 (stereo unspecified),0,-6,25*,5,3,5,-7
CC(=O)Nc1cccc(-c2ccnc3c2CC(C)(C(=O)NCC2CC2)O3)c1 (stereo unspecified),2,x,47*,x,x,x,-5
O=C(N/N=C/C1C(c2ccccc2)C1(Cl)Cl)c1cccc(Cl)c1 (stereo unspecified),-2,-10,22*,1,-16,-2,-2
CCOC(=O)C[C@@H](C#N)NC(=O)[C@@H]1CCCN1C(=O)[C@@H](NC(=O)c1ccc(N)c(Cl)c1)C(C)(C)C,-1,x,-5,x,x,x,x
COc1ccc(NS(=O)(=O)c2ccc(Br)cc2)cn1,2,9,-10,0,-6,10,x
CCCCOC(=O)Nc1cc(C)c(Cl)cc1OC,0,1,34*,6,8,1,0
Cc1cc2c(cc1C)NC(c1c(C)n(C)n(-c3ccccc3)c1=O)C1=C(CC(C)(C)CC1=O)N2 (stereo unspecified),-2,-4,20*,4,-18,-6,4
CC(=O)Nc1cc(-c2ccccc2N(C)C)cn2c(-c3cccc(C(F)(F)F)c3)cnc12,-17,x,+,x,x,x,9
Nc1cc(S(=O)(=O)N2CCOCC2)ccc1N1CCCCC1,1,-1,-14,-6,-5,4,x
O=C(CN1CCN(S(=O)(=O)c2ccccc2)CC1)NC(=O)NC1CCCCC1,0,-9,-1,2,-11,6,x
Cc1ccc(S(=O)(=O)NCc2ccc3c(c2)cc(C)n3C)cc1,-1,2,16*,4,-12,2,-2
Cc1ccc2c(c1)c1c(n2CC(O)CNC2CCCCC2)CCCC1 (stereo unspecified),0,-9,28*,4,3,-1,6
O=C(NNC(=O)c1ccc(F)c(S(=O)(=O)N2CCOCC2)c1)c1ccc(Br)cc1,1,-7,-4,2,-2,4,x

# High-throughput results as filed in PubChem BioAssay.
